This is part of a sample that, as a whole, favours compounds with a hit. Of some 79,000 tested, about 15% had one in any assay. Activity calls are given as the source filed them. Rule as the data show it: active = growth inhibition above about 70%; inactive = the rest.
Experiments:
[1] = NCI Yeast Anticancer Drug Screen. Data for the rad52 strain (AID 147);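 also: 0% = growth of vehicle-treated control cultures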; details: S. cerevisiae rad52 mutant growth inhibition, active compounds read high
Outline: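 Genetically altered yeast (DNA damage repair defect) treated with compound; inhibition calculated relative to vehicle.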

[2] = NCI Yeast Anticancer Drug Screen. Data for the wt1 strain (AID 149);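 also: 0% = growth of vehicle-treated wt1 cultures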; details: S. cerevisiae wt1 strain (SPY 50644) growth inhibition, active compounds read high
Outline: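 Yeast wt1 strain exposed to compounds; growth inhibition measured relative to vehicle-treated controls.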

[3] = NCI Yeast Anticancer Drug Screen. Data for the rad50EPP+ strain (AID 151);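 also: 0% = growth of vehicle-treated control cultures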; details: S. cerevisiae rad50 mutant strain, active compounds read high
Outline: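 Strain rad50EPP+; compound exposure; % growth inhibition vs vehicle.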

[4] = NCI Yeast Anticancer Drug Screen. Data for the mgt1 strain (AID 153); details: S. cerevisiae mgt1 mutant growth inhibition, active compounds read high
Outline: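 Read-out: yeast growth inhibition vs vehicle control. Strain mgt1, drawn from a panel altered in DNA damage repair or cell cycle control.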

[5] = NCI Yeast Anticancer Drug Screen. Data for the rad50 strain (AID 155);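 also: 0% = growth of vehicle-only cultures of the same strain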; details: S. cerevisiae rad50 strain growth inhibition, active compounds read high
Outline: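 Yeast carrying a defined DNA repair defect were exposed to test compounds, and growth was compared with vehicle-treated controls to give percent inhibition.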

[6] = NCI Yeast Anticancer Drug Screen. Data for the mec2-1 strain (AID 157); details: S. cerevisiae mec2-1 strain, active compounds read high
Outline: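 Cells of the genetically defined mec2-1 yeast strain are incubated with test compound. Inhibition of growth is calculated against vehicle-treated controls.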

[7] = NCI Yeast Anticancer Drug Screen. Data for the rad14 strain (AID 159);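 also: 0% = growth of vehicle-treated control cultures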; details: S. cerevisiae rad14 strain growth inhibition, active compounds read high
Outline: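 Yeast cells carrying a defined DNA-repair defect were exposed to compounds, and growth inhibition was calculated relative to vehicle-treated control cultures.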

[8] = NCI Yeast Anticancer Drug Screen. Data for the sgs1 mgt1 strain (AID 161);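 also: 0% = growth of cultures given vehicle only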; details: S. cerevisiae sgs1 mgt1 strain, active compounds read high
Outline: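 Mutant yeast exposed to compound; growth scored against vehicle-only wells.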

[9] = NCI Yeast Anticancer Drug Screen. Data for the CLN2oe strain (AID 163);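 also: 0% = growth of vehicle-only control cultures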; details: S. cerevisiae CLN2oe strain, active compounds read high
Outline: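 Strain altered in cell-cycle control, incubated with compound; growth compared to solvent-treated controls.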

[10] = NCI Yeast Anticancer Drug Screen. Data for the cln2 rad14 strain (AID 165);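 also: 0% = growth equal to vehicle treated cultures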; details: S. cerevisiae cln2 rad14 strain, active compounds read high
Outline: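 The screen exposed genetically defined yeast (cln2 rad14) to test compounds and scored growth inhibition relative to vehicle-treated controls.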

[11] = NCI Yeast Anticancer Drug Screen. Data for the bub3 strain (AID 167); details: S. cerevisiae bub3 mutant strain, active compounds read high
Outline: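 Compounds were applied to a genetically altered yeast strain carrying a cell-cycle control defect. Growth inhibition was scored against vehicle-treated controls.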

[12] = NCI Yeast Anticancer Drug Screen. Data for the wt2 strain (AID 169);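 also: 0% = growth of vehicle-treated yeast cultures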; details: S. cerevisiae wt2 strain growth inhibition, active compounds read high
Outline: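 Steps: yeast strain treated with compound; growth recorded; inhibition calculated relative to cultures given vehicle alone.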

[13] = NCI Yeast Anticancer Drug Screen. Data for the mlh1 strain (AID 171);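 also: 0% = growth of vehicle-treated control cultures of the same strain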; details: S. cerevisiae mlh1 strain growth inhibition, active compounds read high
Outline: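 Yeast screen: mutant strain plus compound, growth scored against vehicle control wells.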

[14] = NCI Yeast Anticancer Drug Screen. Data for the sgs1 strain (AID 173);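 also: 0% = growth of vehicle-only control cultures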; details: S. cerevisiae sgs1 mutant, active compounds read high
Outline: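 Inhibition of yeast growth served as the measure. The mutant strain was treated with each compound, and growth was normalised to cultures receiving vehicle alone.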

[15] = NCI Yeast Anticancer Drug Screen. Data for the mlh1 rad18 strain (AID 175); details: S. cerevisiae mlh1 rad18 strain growth inhibition, active compounds read high
Outline: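 Compound-treated yeast growth, normalised to vehicle controls. Strain bears defined DNA repair mutations.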

[16] = NCI Yeast Anticancer Drug Screen. Data for the rad18 strain (AID 177); details: S. cerevisiae rad18 mutant growth inhibition, active compounds read high
Outline: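 Inhibition values reflect reduced yeast growth compared with vehicle-treated controls, using a strain engineered with a DNA damage repair defect.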

[17] = at 5.0 µM (retest, dose inferred, filed as 0.5)
[18] = at 50.0 µM (retest, dose inferred, filed as 5.0)

Measured: growth inhibition

CCCCCCCCCCNC(=O)OCC
inactive: [1]; at 1.2 µM 0% | [1]; at 3.7 µM 1% | [1]; at 11.0 µM 11% | [1]; at 33.0 µM 37% | [2]; at 1.2 µM -3% | [2]; at 3.7 µM -5% | [2]; at 11.0 µM -4% | [2]; at 33.0 µM 4% | [3]; at 1.2 µM 1% | [3]; at 3.7 µM 9% | [3]; at 11.0 µM 28% | [3]; at 33.0 µM 68% | [4]; at 1.2 µM -2% | [4]; at 3.7 µM -11% | [4]; at 11.0 µM 4% | [4]; at 33.0 µM 28% | [5]; at 1.2 µM 1% | [5]; at 3.7 µM 9% | [5]; [17] 1% | [5]; at 11.0 µM 24% | [5]; at 33.0 µM 40% | [5]; [18] 22% | [6]; at 1.2 µM -7% | [6]; at 3.7 µM -5% | [6]; [17] -7% | [6]; at 11.0 µM -6% | [6]; at 33.0 µM 7% | [6]; [18] 28% | [7]; at 1.2 µM -4% | [7]; at 3.7 µM -4% | [7]; at 11.0 µM -3% | [7]; at 33.0 µM 8% | [8]; [17] -2% | [8]; [18] 56% | [9]; at 1.2 µM 0% | [9]; at 3.7 µM 0% | [9]; at 11.0 µM 4% | [9]; at 33.0 µM 12% | [10]; [17] -55% | [10]; [18] 15% | [11]; at 1.2 µM 2% | [11]; at 3.7 µM -18% | [11]; [17] -21% | [11]; at 11.0 µM 9% | [11]; at 33.0 µM 8% | [11]; [18] 4% | [12]; at 1.2 µM -3% | [12]; at 3.7 µM -3% | [12]; at 11.0 µM 1% | [12]; at 33.0 µM 38% | [13]; at 1.2 µM -3% | [13]; at 3.7 µM 2% | [13]; at 11.0 µM 1% | [13]; at 33.0 µM 20% | [14]; at 1.2 µM -1% | [14]; at 3.7 µM -1% | [14]; at 11.0 µM 7% | [14]; at 33.0 µM 59% | [15]; [17] -15% | [15]; [18] 68% | [16]; at 1.2 µM 0% | [16]; at 3.7 µM 1% | [16]; at 11.0 µM 18% | [16]; at 33.0 µM 11%
active: [1]; at 100.0 µM 98% | [2]; at 100.0 µM 98% | [3]; at 100.0 µM 81% | [4]; at 100.0 µM 99% | [5]; at 50.0 µM 84.5% | [5]; at 100.0 µM 99% | [6]; at 50.0 µM 93.5% | [6]; at 100.0 µM 100% | [7]; at 100.0 µM 99% | [8]; at 50.0 µM 83.7% | [9]; at 100.0 µM 99% | [10]; at 50.0 µM 98.3% | [11]; at 50.0 µM 95.3% | [11]; at 100.0 µM 99% | [12]; at 100.0 µM 99% | [13]; at 100.0 µM 99% | [14]; at 100.0 µM 99% | [15]; at 50.0 µM 95% | [16]; at 100.0 µM 99%

Nc1nc(Cl)c(Cl)c(Cl)n1
active: [1]; at 33.0 µM 88% | [1]; at 100.0 µM 99% | [2]; at 100.0 µM 99% | [3]; at 11.0 µM 89% | [3]; at 33.0 µM 93% | [3]; at 100.0 µM 99% | [4]; at 33.0 µM 90% | [4]; at 100.0 µM 99% | [5]; [18] 100% | [5]; at 100.0 µM 99% | [6]; at 33.0 µM 99% | [6]; [18] 99% | [6]; at 50.0 µM 72.4% | [6]; at 100.0 µM 99% | [7]; at 33.0 µM 99% | [7]; at 100.0 µM 99% | [8]; [18] 99% | [9]; at 100.0 µM 99% | [10]; [18] 99% | [11]; at 33.0 µM 92% | [11]; [18] 99% | [11]; at 100.0 µM 99% | [12]; at 33.0 µM 80% | [12]; at 100.0 µM 99% | [13]; at 33.0 µM 93% | [13]; at 100.0 µM 99% | [14]; at 33.0 µM 99% | [14]; at 100.0 µM 99% | [15]; [17] 80% | [15]; [18] 99%
inactive: [1]; at 1.2 µM 1% | [1]; at 3.7 µM 8% | [1]; at 11.0 µM 32% | [2]; at 1.2 µM -2% | [2]; at 3.7 µM 1% | [2]; at 11.0 µM 14% | [2]; at 33.0 µM 57% | [3]; at 1.2 µM 0% | [3]; at 3.7 µM 34% | [4]; at 1.2 µM 1% | [4]; at 3.7 µM 5% | [4]; at 11.0 µM 20% | [5]; at 1.2 µM 2% | [5]; at 3.7 µM 3% | [5]; [17] 44% | [5]; at 11.0 µM 17% | [5]; at 33.0 µM 51% | [5]; at 50.0 µM 47.3% | [6]; at 1.2 µM 2% | [6]; at 3.7 µM 14% | [6]; [17] 28% | [6]; at 11.0 µM 42% | [7]; at 1.2 µM 3% | [7]; at 3.7 µM 8% | [7]; at 11.0 µM 30% | [8]; [17] 59% | [8]; at 50.0 µM 32.3% | [9]; at 1.2 µM -1% | [9]; at 3.7 µM 0% | [9]; at 11.0 µM 14% | [9]; at 33.0 µM 30% | [10]; [17] 7% | [10]; at 50.0 µM 13.8% | [11]; at 1.2 µM -4% | [11]; at 3.7 µM 1% | [11]; [17] 27% | [11]; at 11.0 µM 18% | [11]; at 50.0 µM -8.05% | [12]; at 1.2 µM 0% | [12]; at 3.7 µM 4% | [12]; at 11.0 µM 17% | [13]; at 1.2 µM -2% | [13]; at 3.7 µM 3% | [13]; at 11.0 µM 18% | [14]; at 1.2 µM 1% | [14]; at 3.7 µM 14% | [14]; at 11.0 µM 45% | [15]; at 50.0 µM 30.4%

— PubChem BioAssay (NCI)
